# The supplement of paper PMC12067093, “Discovery and optimisation of a covalent ligand for TRIM25 and its application to targeted protein ubiquitination” (Chemical Science, 2025)
# Of roughly 21,000 targets only a part is listed; those with the largest changes were picked by preference.
# Compound: CC1Cc2ccccc2N1C(=O)C1CCCN(C1)C(=O)CCl (mixture of isomers) [TRIM25 ligand 11 (diastereomer mixture)]
# Assay: probe-labelled cysteine peptide fold change vs DMSO (competition) (log2 fold change); higher = less target engagement (more negative = stronger competition)
# Conditions: THP-1, incubation time: 4 h
# 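Further: competitive chemoproteomic profiling in live THP-1 cells with an iodoacetamide desthiobiotin (IA-DTB) probe, comparing probe-labelled peptide intensities in compound-treated cells against DMSO-treated controls.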
# Sequence of UniProt P03973 (P03973 whole entry): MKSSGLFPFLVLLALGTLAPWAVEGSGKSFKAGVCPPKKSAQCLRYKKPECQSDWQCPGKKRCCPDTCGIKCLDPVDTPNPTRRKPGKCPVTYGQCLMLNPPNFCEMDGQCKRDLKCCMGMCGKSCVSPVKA
# Sequence of UniProt Q8NB90 (Q8NB90 whole entry, looked up): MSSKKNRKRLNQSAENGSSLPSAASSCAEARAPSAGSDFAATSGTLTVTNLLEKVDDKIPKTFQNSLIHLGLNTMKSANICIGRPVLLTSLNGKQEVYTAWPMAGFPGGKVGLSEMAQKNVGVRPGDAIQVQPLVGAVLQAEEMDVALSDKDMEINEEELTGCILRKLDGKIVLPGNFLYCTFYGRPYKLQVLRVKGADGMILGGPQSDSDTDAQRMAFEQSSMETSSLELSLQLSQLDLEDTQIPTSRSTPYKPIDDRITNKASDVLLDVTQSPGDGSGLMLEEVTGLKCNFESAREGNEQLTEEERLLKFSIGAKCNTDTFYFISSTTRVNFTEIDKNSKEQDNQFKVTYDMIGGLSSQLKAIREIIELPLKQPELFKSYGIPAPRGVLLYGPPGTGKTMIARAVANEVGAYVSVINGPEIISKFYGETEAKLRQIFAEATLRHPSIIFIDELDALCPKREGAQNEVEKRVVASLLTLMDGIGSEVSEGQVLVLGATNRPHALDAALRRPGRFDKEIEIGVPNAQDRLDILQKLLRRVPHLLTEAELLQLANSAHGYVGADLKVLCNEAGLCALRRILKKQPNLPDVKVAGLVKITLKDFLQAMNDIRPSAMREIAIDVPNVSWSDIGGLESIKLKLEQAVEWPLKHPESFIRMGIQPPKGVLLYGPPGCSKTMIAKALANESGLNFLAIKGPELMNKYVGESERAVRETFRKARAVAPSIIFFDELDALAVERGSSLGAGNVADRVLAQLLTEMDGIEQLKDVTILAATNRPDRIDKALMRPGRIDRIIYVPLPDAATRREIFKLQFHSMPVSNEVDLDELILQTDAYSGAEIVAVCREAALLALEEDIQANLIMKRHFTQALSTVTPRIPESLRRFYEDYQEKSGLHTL
# Sequence of UniProt O43159 (O43159 whole entry, looked up): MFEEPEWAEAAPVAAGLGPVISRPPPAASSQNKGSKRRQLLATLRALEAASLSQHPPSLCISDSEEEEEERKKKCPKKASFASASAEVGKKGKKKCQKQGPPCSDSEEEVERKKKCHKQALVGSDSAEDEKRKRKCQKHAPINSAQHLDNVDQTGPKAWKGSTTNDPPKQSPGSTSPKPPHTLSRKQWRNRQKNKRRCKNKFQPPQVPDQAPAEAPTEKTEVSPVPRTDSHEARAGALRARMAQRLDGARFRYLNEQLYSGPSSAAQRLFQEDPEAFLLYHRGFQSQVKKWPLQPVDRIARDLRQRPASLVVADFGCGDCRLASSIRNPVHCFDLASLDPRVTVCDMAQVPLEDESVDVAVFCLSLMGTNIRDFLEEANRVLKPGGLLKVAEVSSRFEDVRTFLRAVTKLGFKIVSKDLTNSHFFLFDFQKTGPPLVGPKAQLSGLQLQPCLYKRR
# Sequence of UniProt Q96DI7 (Q96DI7 whole entry, looked up): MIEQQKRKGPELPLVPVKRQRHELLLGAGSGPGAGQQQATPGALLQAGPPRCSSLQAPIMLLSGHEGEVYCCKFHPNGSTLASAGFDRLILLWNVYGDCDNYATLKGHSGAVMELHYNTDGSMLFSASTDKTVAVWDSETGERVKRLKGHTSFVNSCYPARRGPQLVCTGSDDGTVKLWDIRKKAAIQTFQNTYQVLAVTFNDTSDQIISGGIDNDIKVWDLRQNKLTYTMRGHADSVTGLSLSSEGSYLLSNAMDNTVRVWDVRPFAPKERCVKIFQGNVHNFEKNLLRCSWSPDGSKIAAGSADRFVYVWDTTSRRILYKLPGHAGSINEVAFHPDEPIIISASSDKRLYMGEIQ
# Sequence of UniProt Q13884 (Q13884 whole entry, looked up): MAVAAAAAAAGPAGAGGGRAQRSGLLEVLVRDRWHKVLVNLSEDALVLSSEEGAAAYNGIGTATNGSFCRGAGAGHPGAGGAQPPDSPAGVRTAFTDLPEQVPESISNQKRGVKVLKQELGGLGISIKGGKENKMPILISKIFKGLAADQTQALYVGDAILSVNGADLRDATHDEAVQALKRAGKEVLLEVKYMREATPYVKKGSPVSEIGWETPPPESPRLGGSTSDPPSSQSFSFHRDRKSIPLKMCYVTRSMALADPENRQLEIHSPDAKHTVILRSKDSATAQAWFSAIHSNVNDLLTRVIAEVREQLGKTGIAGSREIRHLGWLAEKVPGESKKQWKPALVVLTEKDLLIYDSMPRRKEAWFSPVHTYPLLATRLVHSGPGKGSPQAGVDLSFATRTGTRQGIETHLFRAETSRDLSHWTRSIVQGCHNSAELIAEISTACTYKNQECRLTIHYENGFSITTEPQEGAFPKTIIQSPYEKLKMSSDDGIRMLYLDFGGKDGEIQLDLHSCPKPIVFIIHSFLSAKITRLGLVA
# Sequence of UniProt P08047 (P08047 whole entry, looked up): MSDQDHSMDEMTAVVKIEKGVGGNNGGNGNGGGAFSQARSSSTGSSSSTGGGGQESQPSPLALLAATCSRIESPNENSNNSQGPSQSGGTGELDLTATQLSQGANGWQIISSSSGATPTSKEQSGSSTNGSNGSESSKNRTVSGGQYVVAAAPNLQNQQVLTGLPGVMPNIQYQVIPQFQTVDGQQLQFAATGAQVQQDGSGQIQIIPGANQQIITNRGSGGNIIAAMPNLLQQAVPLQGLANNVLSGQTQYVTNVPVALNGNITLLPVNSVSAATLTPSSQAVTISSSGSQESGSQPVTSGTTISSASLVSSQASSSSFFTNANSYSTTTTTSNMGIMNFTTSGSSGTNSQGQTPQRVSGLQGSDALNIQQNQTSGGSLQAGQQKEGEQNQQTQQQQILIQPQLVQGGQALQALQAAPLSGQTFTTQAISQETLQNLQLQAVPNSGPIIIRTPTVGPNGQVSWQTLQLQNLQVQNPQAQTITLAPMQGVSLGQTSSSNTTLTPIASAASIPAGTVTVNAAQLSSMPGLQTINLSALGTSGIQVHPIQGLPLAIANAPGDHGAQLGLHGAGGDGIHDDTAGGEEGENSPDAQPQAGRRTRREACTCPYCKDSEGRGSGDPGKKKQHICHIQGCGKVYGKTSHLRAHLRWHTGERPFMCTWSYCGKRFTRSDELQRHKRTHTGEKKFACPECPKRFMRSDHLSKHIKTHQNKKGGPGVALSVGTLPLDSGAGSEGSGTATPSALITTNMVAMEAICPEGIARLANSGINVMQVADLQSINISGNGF
# Sequence of UniProt Q92540 (Q92540 whole entry, looked up): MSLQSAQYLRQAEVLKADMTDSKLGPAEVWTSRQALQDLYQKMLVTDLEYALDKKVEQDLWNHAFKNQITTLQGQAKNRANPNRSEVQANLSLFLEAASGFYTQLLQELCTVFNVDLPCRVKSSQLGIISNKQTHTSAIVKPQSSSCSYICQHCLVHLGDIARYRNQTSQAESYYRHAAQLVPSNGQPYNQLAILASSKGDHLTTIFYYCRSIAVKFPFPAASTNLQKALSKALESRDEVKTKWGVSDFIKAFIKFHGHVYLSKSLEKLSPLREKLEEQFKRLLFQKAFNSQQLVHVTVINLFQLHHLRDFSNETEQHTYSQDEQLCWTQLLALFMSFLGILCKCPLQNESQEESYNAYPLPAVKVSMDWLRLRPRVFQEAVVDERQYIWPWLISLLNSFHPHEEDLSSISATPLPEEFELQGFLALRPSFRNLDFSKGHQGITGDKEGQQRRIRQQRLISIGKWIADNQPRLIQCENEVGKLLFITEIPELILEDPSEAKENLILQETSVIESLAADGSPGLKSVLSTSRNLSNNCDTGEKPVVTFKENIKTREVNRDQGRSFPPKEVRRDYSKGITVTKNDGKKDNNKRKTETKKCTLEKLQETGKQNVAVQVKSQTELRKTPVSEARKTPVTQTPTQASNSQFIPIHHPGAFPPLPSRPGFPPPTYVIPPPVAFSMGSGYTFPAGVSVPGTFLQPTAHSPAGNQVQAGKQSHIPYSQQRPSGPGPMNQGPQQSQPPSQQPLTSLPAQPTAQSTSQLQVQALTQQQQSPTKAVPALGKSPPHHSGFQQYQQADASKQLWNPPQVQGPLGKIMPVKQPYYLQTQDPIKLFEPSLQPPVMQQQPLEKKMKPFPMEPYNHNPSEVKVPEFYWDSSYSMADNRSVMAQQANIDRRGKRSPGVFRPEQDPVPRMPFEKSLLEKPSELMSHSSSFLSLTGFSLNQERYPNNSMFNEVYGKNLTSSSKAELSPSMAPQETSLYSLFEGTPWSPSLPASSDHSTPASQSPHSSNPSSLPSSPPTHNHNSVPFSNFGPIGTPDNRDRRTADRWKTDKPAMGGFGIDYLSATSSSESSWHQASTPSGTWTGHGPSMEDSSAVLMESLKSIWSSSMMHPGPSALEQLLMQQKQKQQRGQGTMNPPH
# Sequence of UniProt Q9Y265 (Q9Y265 whole entry, looked up): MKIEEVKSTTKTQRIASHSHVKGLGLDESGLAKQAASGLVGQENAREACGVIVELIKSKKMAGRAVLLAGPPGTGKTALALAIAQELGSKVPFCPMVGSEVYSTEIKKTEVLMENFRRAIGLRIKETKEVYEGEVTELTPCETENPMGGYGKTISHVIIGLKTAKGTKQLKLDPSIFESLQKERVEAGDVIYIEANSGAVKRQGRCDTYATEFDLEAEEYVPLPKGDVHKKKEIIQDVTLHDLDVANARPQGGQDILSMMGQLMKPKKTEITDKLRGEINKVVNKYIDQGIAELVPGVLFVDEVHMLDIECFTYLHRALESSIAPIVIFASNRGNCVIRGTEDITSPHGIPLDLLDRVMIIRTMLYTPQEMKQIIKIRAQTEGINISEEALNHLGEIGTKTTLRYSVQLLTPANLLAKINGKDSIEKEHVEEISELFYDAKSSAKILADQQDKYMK
# Sequence of UniProt P62316 (P62316 whole entry, looked up): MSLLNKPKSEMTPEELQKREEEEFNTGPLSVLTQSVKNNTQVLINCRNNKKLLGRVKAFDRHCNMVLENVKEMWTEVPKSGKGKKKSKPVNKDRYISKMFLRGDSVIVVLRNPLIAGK
# Sequence of UniProt P05109 (P05109 whole entry): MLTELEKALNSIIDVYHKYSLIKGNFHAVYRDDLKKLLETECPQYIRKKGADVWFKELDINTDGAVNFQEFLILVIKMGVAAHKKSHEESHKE
target,measurement,setting,value
SMS_P52788_256_TCGDVLDNLKGDCYQVLIEDCIPVLKR (UniProt P52788),probe-labelled cysteine peptide fold change,10 µM,-0.302
same,probe-labelled cysteine peptide fold change,50 µM,-0.139
SLC25A5_P05141_257_KGTDIMYTGTLDCWR (UniProt P05141),probe-labelled cysteine peptide fold change,10 µM,-0.0817
same,probe-labelled cysteine peptide fold change,50 µM,-0.062
SF1_Q15637_282+292_CGGAGHIASDCK (UniProt Q15637),probe-labelled cysteine peptide fold change,10 µM,-0.0927
same,probe-labelled cysteine peptide fold change,50 µM,-0.0122
SMAD4_Q13485_127_CDSVCVNPYHYER (UniProt Q13485),probe-labelled cysteine peptide fold change,10 µM,0.000739
same,probe-labelled cysteine peptide fold change,50 µM,0.0905
SLC25A16_P16260_246_THVNLLCGGVAGAIAQTISYPFDVTR (UniProt P16260),probe-labelled cysteine peptide fold change,10 µM,0.365
same,probe-labelled cysteine peptide fold change,50 µM,0.384
SCAF11_Q99590_553_TDVCTVHLPNDFPTCLTSESK (UniProt Q99590),probe-labelled cysteine peptide fold change,10 µM,0.0519
same,probe-labelled cysteine peptide fold change,50 µM,-0.221
SETX_Q7Z333_1398_AGSHTAQNSDIFVPESDRSDYNCTGGTEVLANSNR (UniProt Q7Z333),probe-labelled cysteine peptide fold change,10 µM,-0.136
same,probe-labelled cysteine peptide fold change,50 µM,-0.652
SIL1_Q9H173_408_VLQTLGVLLTTCR (UniProt Q9H173),probe-labelled cysteine peptide fold change,10 µM,0.0793
same,probe-labelled cysteine peptide fold change,50 µM,0.848
SCAF11_Q99590_566_VYQPVSCPLSDLSENVESVVNEEK (UniProt Q99590),probe-labelled cysteine peptide fold change,10 µM,-0.0494
same,probe-labelled cysteine peptide fold change,50 µM,-0.138
RUFY1_Q96T51_692_VCDSCHTLLLQR (UniProt Q96T51),probe-labelled cysteine peptide fold change,10 µM,0.114
same,probe-labelled cysteine peptide fold change,50 µM,-0.0564
RRP8_O43159_451_AQLSGLQLQPCLYK (UniProt O43159),probe-labelled cysteine peptide fold change,10 µM,0.0693
same,probe-labelled cysteine peptide fold change,50 µM,-0.167
RUVBL1_Q9Y265_94_VPFCPMVGSEVYSTEIK (UniProt Q9Y265),probe-labelled cysteine peptide fold change,10 µM,0.0537
same,probe-labelled cysteine peptide fold change,50 µM,-0.0791
RRP12_Q5JTH9_673_GCQAEADRAEVSR (UniProt Q5JTH9),probe-labelled cysteine peptide fold change,10 µM,0.0652
same,probe-labelled cysteine peptide fold change,50 µM,-0.00566
SNRPB_P14678_43+45_HMNLILCDCDEFRK (UniProt P14678),probe-labelled cysteine peptide fold change,10 µM,-0.0283
same,probe-labelled cysteine peptide fold change,50 µM,-0.00106
RSBN1_Q5VWQ0_671_IQLCDNDIYFIPR (UniProt Q5VWQ0),probe-labelled cysteine peptide fold change,10 µM,0.00486
same,probe-labelled cysteine peptide fold change,50 µM,0.13
RSBN1_Q5VWQ0_282_EVQTVCAGLTR (UniProt Q5VWQ0),probe-labelled cysteine peptide fold change,10 µM,0.00457
same,probe-labelled cysteine peptide fold change,50 µM,-0.119
SMAD4_Q13485_391_GVQLECK (UniProt Q13485),probe-labelled cysteine peptide fold change,10 µM,0.0468
same,probe-labelled cysteine peptide fold change,50 µM,0.21
SRP68_Q9UHB9_173_LCESNR (UniProt Q9UHB9),probe-labelled cysteine peptide fold change,10 µM,0.14
same,probe-labelled cysteine peptide fold change,50 µM,0.559
SP1_P08047_633_KQHICHIQGCGK (UniProt P08047),probe-labelled cysteine peptide fold change,10 µM,-0.185
same,probe-labelled cysteine peptide fold change,50 µM,-0.216
SH3GLB1_Q9Y371_304_ECSGSR (UniProt Q9Y371),probe-labelled cysteine peptide fold change,10 µM,-0.137
same,probe-labelled cysteine peptide fold change,50 µM,0.575
SNTB1_Q13884_515_DGEIQLDLHSCPKPIVFIIHSFLSAK (UniProt Q13884),probe-labelled cysteine peptide fold change,10 µM,-0.207
same,probe-labelled cysteine peptide fold change,50 µM,0.302
SMN2_Q16637_60_NGDICETSGKPK (UniProt Q16637),probe-labelled cysteine peptide fold change,10 µM,-0.146
same,probe-labelled cysteine peptide fold change,50 µM,-0.16
RUVBL2_Q9Y230_227_FVQCPDGELQK (UniProt Q9Y230),probe-labelled cysteine peptide fold change,10 µM,0.151
same,probe-labelled cysteine peptide fold change,50 µM,-0.0879
SEC16A_O15027_1293_YWCDAEYDAYR (UniProt O15027),probe-labelled cysteine peptide fold change,10 µM,-0.117
same,probe-labelled cysteine peptide fold change,50 µM,-0.311
SLC7A7_Q9UM01_349_EGHLPDAICMIHVER (UniProt Q9UM01),probe-labelled cysteine peptide fold change,10 µM,0.0357
same,probe-labelled cysteine peptide fold change,50 µM,0.0274
SNRNP40_Q96DI7_72_CSSLQAPIMLLSGHEGEVYCCK (UniProt Q96DI7),probe-labelled cysteine peptide fold change,10 µM,0.165
same,probe-labelled cysteine peptide fold change,50 µM,0.0428
SPATA5_Q8NB90_574_VLCNEAGLCALRR (UniProt Q8NB90),probe-labelled cysteine peptide fold change,10 µM,-0.161
same,probe-labelled cysteine peptide fold change,50 µM,-0.0738
SPTAN1_Q13813_1622_GACAGSEDAVK (UniProt Q13813),probe-labelled cysteine peptide fold change,10 µM,-0.135
same,probe-labelled cysteine peptide fold change,50 µM,-0.00186
S100A8_P05109_42_LLETECPQYIR (UniProt P05109),probe-labelled cysteine peptide fold change,10 µM,-0.0697
same,probe-labelled cysteine peptide fold change,50 µM,-0.229
SNRPD2_P62316_63_HCNMVLENVK (UniProt P62316),probe-labelled cysteine peptide fold change,10 µM,-0.117
same,probe-labelled cysteine peptide fold change,50 µM,-0.0606
RRP12_Q5JTH9_102_SSGTFLSGLSDCTNVTFSK (UniProt Q5JTH9),probe-labelled cysteine peptide fold change,10 µM,0.0888
same,probe-labelled cysteine peptide fold change,50 µM,0.0733
SAMD4B_Q5PRF9_20_GWNECEQTVALLSLLK<|>SAMD4A_Q9UPU9_20_GWNECEQTVALLSLLK (UniProt Q9UPU9+Q5PRF9),probe-labelled cysteine peptide fold change,10 µM,-0.204
same,probe-labelled cysteine peptide fold change,50 µM,0.121
SLC4A1AP_Q9BWU0_399_EGEELEYEFDEQGHSTWLCR (UniProt Q9BWU0),probe-labelled cysteine peptide fold change,10 µM,-0.0527
same,probe-labelled cysteine peptide fold change,50 µM,0.0332
SLC4A7_Q9Y6M7_120_VQFILGTEDDDEEHIPHDLFTEMDELCYR (UniProt Q9Y6M7),probe-labelled cysteine peptide fold change,10 µM,0.222
same,probe-labelled cysteine peptide fold change,50 µM,-0.577
RPS17_P08708_35_RVCEEIAIIPSKK (UniProt P08708),probe-labelled cysteine peptide fold change,10 µM,-0.177
same,probe-labelled cysteine peptide fold change,50 µM,0.0725
SETDB1_Q15047_582_LFYLPHVCSYTCLSR (UniProt Q15047),probe-labelled cysteine peptide fold change,10 µM,-0.142
same,probe-labelled cysteine peptide fold change,50 µM,-0.048
SNUPN_O95149_356_GSSHSPDHPGCLMEN (UniProt O95149),probe-labelled cysteine peptide fold change,10 µM,0.0268
same,probe-labelled cysteine peptide fold change,50 µM,-0.656
SMG7_Q92540_537_NLSNNCDTGEKPVVTFK (UniProt Q92540),probe-labelled cysteine peptide fold change,10 µM,-0.036
same,probe-labelled cysteine peptide fold change,50 µM,-0.226
SLPI_P03973_51+57_YKKPECQSDWQCPGK (UniProt P03973),probe-labelled cysteine peptide fold change,10 µM,-0.301
same,probe-labelled cysteine peptide fold change,50 µM,-0.883
SMARCC2_Q8TAQ2_80_CFLDFK (UniProt Q8TAQ2),probe-labelled cysteine peptide fold change,10 µM,-0.00468
same,probe-labelled cysteine peptide fold change,50 µM,0.128
SASS6_Q6UVJ0_94_FIDLLQQCTQEHAK (UniProt Q6UVJ0),probe-labelled cysteine peptide fold change,10 µM,0.0471
same,probe-labelled cysteine peptide fold change,50 µM,0.0533
